Compounds with a hit are over-represented: about 19% of the library has one in this group of screens.
ELG1 repair inh = qHTS screen for small molecules that inhibit ELG1-dependent DNA repair in human embryonic kidney (HEK293T) cells expressing luciferase-tagged ELG1 | HEK293T ELG1-luciferase reporter, luminescence, 16 h; DNA damage induced by 5-fluorouridine | Potency, µM (top dose mostly 46.1 µM), without a hit: at the highest dose activity change, negative = inhibition, hits mostly inhibitors | 2.3% of 330,000 active | AID 504467, 2011; also: potency is read from the fitted curve at half-maximal effect; nearly all actives have a fitted effect of over 55% in size
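DMSO vehicle served as the neutral condition. Each well held 2,000 cells given 5-fluorouridine plus compound; after 16 hr at 37 °C/5% CO2, ONE-Glo was added and luciferase measured 30 min later.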
IL1B secr inh = qHTS for Inhibitors of Inflammasome Signaling: IL-1-beta AlphaLISA Primary Screen. THP-1 LPS/ATP IL-1B secretion, AlphaLISA, 16 h; active compounds read low. activity change, % at 57.5 µM. 4.7% of 360,000 active. AID 743279, 2014; in the data active = activity change below about -50%; inconclusive = mostly about -30% to -49%
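THP-1 cells pretreated 1 hr with compounds (up to 57.5 uM final), then stimulated with LPS (250 ng/mL final) plus ATP (1.25 mM final); secreted IL-1B measured by AlphaLISA after 16 hr, decreased signal indicating inhibition.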
DT40 TDP1 no CPT = qHTS for Inhibitors of human tyrosyl-DNA phosphodiesterase 1 (TDP1): qHTS in cells in absence of CPT; DT40 Tdp1-/- hTDP1 cells, no CPT, ATP luminescence, 48 h; Potency, µM (titrated, usually from 46.2 µM), without a hit: top-dose activity change, negative = growth inhibition, actives largely listed as inhibitors; 15% of 420,000 active; also: potency is read from the fitted curve at half-maximal effect; nearly all actives have a fitted effect of over 55% in size
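Seeded 400 DT40-hTDP1 cells/well (vehicle DMSO, no 20 nM CPT); pinned compounds; ≥48 hr at 37 °C; CellTiter-Glo luminescence as viability measure.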
TDP1 cell CPT = qHTS for Inhibitors of human tyrosyl-DNA phosphodiesterase 1 (TDP1): qHTS in cells in presence of CPT; chicken DT40 Tdp1-/-;hTDP1 cells + 20 nM CPT, ATP luminescence, 48 h; Potency, µM (highest dose often 46.2 µM), for the others: top-dose activity change, negative = growth inhibition, hits mostly inhibitors; 12% of 420,000 active; also: potency is read from the fitted curve at half-maximal effect; nearly all actives have a fitted effect of over 55% in size
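Cell growth measured by CellTiter-Glo luminescence after a minimum 48 h, 37 C compound exposure with 20 nM CPT in Tdp1-knockout DT40 cells stably expressing hTDP1, seeded 400/well; qHTS titration format.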
HT1080-NT tox = qHTS for induction of synthetic lethality in tumor cells producing 2HG: qHTS for the HT-1080-NT fibrosarcoma cell line. AID 686970, 2013. HT-1080-NT fibrosarcoma viability, CellTiter-Glo ATP luminescence, 48 h. Potency, µM (titrated, usually from 46.1 µM), inactives show top-dose activity, negative = less viability, most hits filed as cytotoxic. 1.6% of 360,000 active;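 also: NT is the 2HG producing partner of a matched IDH1 knockdown line; potency is read from the fitted curve at half-maximal effect; 0% = DMSO-treated cells and -100% = media-only wells without cells; nearly all actives have a fitted effect of over 55% in size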
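Read-out is CellTiter-Glo luminescence after 10 minutes at room temperature, following 48 hours' compound treatment of HT-1080-NT cells (750 cells/well, RPMI, 5% FBS, 37 degrees C).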
HT1080 IDH1KD tx = qHTS for induction of synthetic lethality in tumor cells producing 2HG: qHTS for the HT-1080-IDH1KD cell line | HT-1080 IDH1 knockdown viability, ATP luminescence, 48 h | Potency, µM (highest dose often 46.1 µM), inactives show at the highest dose activity, negative = toxicity, most hits filed as cytotoxic | 2% of 360,000 active;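 also: potency is read from the fitted curve at half-maximal effect; 0% = DMSO wells and -100% = cell-free medium wells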
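HT-1080-IDH1KD cells (IDH1 knocked down), 750/well in RPMI with 5% FBS, treated with compound 48 h at 37 degrees C. Viability by CellTiter-Glo luminescence, normalised to DMSO and no-cell wells; concentration-response curves classed.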
* = called active by the depositor; ? = inconclusive; . = not tested or not shown; [ ] = dose if it differs, or a comment. Unless noted, calls follow the shape of the dose curve; as a rule, active = well fitted curve in the direction sought with a large enough effect; inconclusive = small, poorly fitted or top-dose-only effect, or another doubt; inactive = no such curve, though single readings can be large; an effect the other way counts as inactive or inconclusive. Unless noted, % is scaled to controls: 0 for no effect and ±100 for the full control effect.

SMILES	ELG1 repair inh	IL1B secr inh	DT40 TDP1 no CPT	TDP1 cell CPT	HT1080-NT tox	HT1080 IDH1KD tx
CCCCCn1c(C(C)NC(=O)c2ccccc2)nc2ccccc21 (stereo not drawn)	.	.	-33%	?	.	.
O=C(CN1CCc2ccccc2C1)Nc1cc(S(=O)(=O)N2CCOCC2)ccc1N1CCCC1	-3%	-19	?	15µM*	5%	7%
CCOc1ccc(Nc2oc(/C=C/c3cccc(OC)c3)nc2C#N)cc1	.	.	23µM*	?	.	.
CCOC(=O)c1c(Nc2cc(C)cc(C)c2)nnc(-c2ccccc2)c1-c1ccccc1	.	.	15µM*	12µM*	.	.
C[C@@H]1CCC2[C@@H](C)[C@@H](O)O[C@@H]3O[C@@]4(C)CC[C@@H]1[C@@]23OO4 (stereo partly drawn)	.	.	0.094µM*	0.041µM*	.	.
CCC1CCCCN1c1cc(C)nc2cc(-c3cccc(C)c3)nn12 (stereo not drawn)	-19%	-99*	13µM*	?	?	?
COc1ccc(S(N)(=O)=O)cc1C(=O)OCC(=O)N1CC(=O)Nc2ccccc21	2%	24	0%	1%	11%	4%
C#CCn1c(=NC(=O)c2ccc(Br)s2)sc2cccc(OC)c21	?	28	21µM*	?	?	-22%
CN(CC(=O)Nc1ccccc1Cl)C(=O)c1ccc(N2CCCCCC2)c([N+](=O)[O-])c1	?	?	18µM*	23µM*	-5%[9.24 µM]	0%
C[C@@H]1CC=C[C@H]2[C@H]1C(=O)N(Cc1ccccc1)[C@H]2c1ccc(Br)cc1F	11%	60	?	?	-20%	-15%
COc1ccc(N/C(C)=C/C(=S)Nc2ccccc2)cc1	28%	25	?	10µM*	-3%	-8%
Cc1cc(Br)cn2c(Cc3ccccc3)c(-c3ccc(F)cc3)nc12	.	48	?	?	-15%	0%
CCOc1ccc(C(C)(C)C)cc1S(=O)(=O)Nc1ccncc1	1%	0	10%	4%	4%	0%
Cc1ccc(C)c(S(=O)(=O)N2CCN(C(=O)Cc3ccccc3)CC2)c1	-12%	-13	?	-10%	-4%	-15%
Cn1cc(S(=O)(=O)N2CCCCC2)cc1C(=O)Nc1ccc(OC(F)(F)F)cc1	.	.	-24%	-1%	.	.
Cc1ccc(Cn2c(SCc3ccc(C(=O)NCCc4ccccc4)cc3)nc3ccncc32)cc1	.	.	12µM*	15µM*	.	.
CSc1ccc(NC(=O)C2(C)CCN2C(=O)C2(c3ccccc3)CC2)cc1 (stereo not drawn)	.	-8	?	18µM*	?	-22%
CC(=O)c1c(C)[nH]c(C(=O)OCC(=O)N(CC(C)C)C2CCS(=O)(=O)C2)c1C (stereo not drawn)	?	20	-4%	-6%	4%	-1%
CCCSc1nc(C)c2cc(C)cc(C)c2n1	13%	18	-14%	-17%	21%	9%
CCN(CC)CCNCC(=O)N1c2ccccc2CCc2ccc(NC(=O)OC)cc21	-12%	-10	-7%	-10%	0%	0%
O=C(CSc1nc(=O)n2ccccc2n1)OCc1ccccc1	10%	-6	13%	1%	2%	1%
COc1ccc(C(=O)CC(=O)C(=O)Nc2cccc(F)c2)cc1	-16%	-10	15µM*	?	-8%	-21%
C[C@@H](c1ncncc1F)C(O)(Cn1cncn1)c1ccc(F)cc1F (stereo partly drawn)	.	.	-21%	-27%	.	.
COc1cccc2cc(-c3nc4sc5c(c4c(=O)[nH]3)CCC(C(C)(C)C)C5)c(=O)oc12 (stereo not drawn)	.	.	14%	-3%	.	.
COc1ccc(C(=O)NC(=S)Nc2ccc(N3CCCC3)cc2)cc1	?	-5	-19%	-14%	14%	2%
SMILES	ELG1 repair inh	IL1B secr inh	DT40 TDP1 no CPT	TDP1 cell CPT	HT1080-NT tox	HT1080 IDH1KD tx
COc1ccc(-c2nc3ccccc3nc2-c2ccc(OC)cc2)cc1	-12%	-7	-23%	-22%	-1%	0%
Cc1sc2ncnc(SCC(=O)N3CCOCC3)c2c1C	?	-6	0%	-5%	13%	-3%
Cc1cc(SCC(=O)NCC(c2cccs2)N2CCOCC2)c(C)cc1Br (stereo not drawn)	-26%	-26	18µM*	?	-10%	-5%
CCC(CC)C(=O)N(C)c1c(C)nc2c(OCc3ccc(C#N)cc3)cccn12	.	-71*	18µM*	?	9%	0%
COc1ccc(CC2(CO)CCN(Cc3cc4ccccc4o3)CC2)cc1	-17%	-80*	16µM*	16µM*	?	-23%
CN(C)C(=S)Oc1ccccc1C1(C)OCCO1	.	-16	2%	9%	6%	4%
Cc1ccc(NC(=O)CN(C)S(=O)(=O)c2ccc3c(c2)n(C)c(=O)c(=O)n3C)cc1	12%	2	-3%	?	8%	?
CN(C)NC(=O)c1ccc([N+](=O)[O-])s1	?	8	16µM*	?	?	0%
CCn1c(CC(=O)Nc2ccccc2)nnc1SCC(=O)Nc1nnc(C)s1	12%	0	?	2%	12%	-1%
O=C(Nc1ccc2ccccc2c1)C(c1ccc(C(F)(F)F)cc1)n1c(=O)c(-c2cc3ccccc3[nH]2)nc2ccccc21 (stereo not drawn)	.	60	?	?	?	16µM*
Cc1cc(Cl)ccc1NC(=O)C1CCCN(c2nnc(C)c3c(C)n(-c4ccccc4)nc23)C1 (stereo not drawn)	.	.	-14%	6%	.	.
Cc1cc2nc(CCN(C(=S)NCC(C)C)C3CCCC3)[nH]c2cc1C	?	-66*	23µM*	?	?	?

High-throughput results: PubChem, National Center for Advancing Translational Sciences (NCATS)
